The values below come from PubChem BioAssay (NCI).

This is part of a sample that, as a whole, favours compounds with a hit. Of some 83,000 tested, about 20% had one in any assay.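 Cell lines were cultured in 96-well plates, exposed to a single compound concentration, and assessed for percent growth 48 hours later.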 A number with no mark means an inactive call. Calls of active or inactive are those of the source. How the source made its calls: active means growth percent below 10; inactive means the rest.

Test systems include RPMI-8226 leukemia; OVCAR-8 ovarian; OVCAR-5 ovarian; OVCAR-4 ovarian; SK-OV-3 ovarian; IGROV1 ovarian; OVCAR-3 ovarian; HS 578T breast; NCI/ADR-RES ovarian; T-47D breast; BT-549 breast; MDA-MB-435 melanoma; SW-620 colon; MCF7 breast; HCT-116 colon; HCC-2998 colon; KM12 colon.
What all share (test): NCI-60 one-dose screen, 48 h (100 = growth as untreated, 0 = no growth, -100 = all killed)
Common to all, as to details: 10 µM

`COc1ccccc1/C=C/C(=O)c1ccccc1`: the growth was -36.2% (active) in the assay on RPMI-8226 leukemia; 61.8% in the assay with OVCAR-8 ovarian; 105% in the assay with OVCAR-5 ovarian; 70.2% in the assay with OVCAR-4 ovarian; 118% in the assay on SK-OV-3 ovarian; 28.8% with IGROV1 ovarian. Further, the growth with OVCAR-3 ovarian was 59.9%; in the assay on HS 578T breast, 73.9%; in the assay on NCI/ADR-RES ovarian, 86.7%; in the assay with T-47D breast, 94.8%; in the assay on BT-549 breast it was 88.4%; with MDA-MB-435 melanoma, 70.7%. Further, the growth is 14.9% in the assay on SW-620 colon; 32.2% in the assay on MCF7 breast; 55.3% with HCT-116 colon; 101% in the assay with HCC-2998 colon; 27.9% with KM12 colon.

Take `CSc1nc(=O)n(Cc2ccc(Cl)cc2)c(=O)[nH]1`: the growth is 103% with RPMI-8226 leukemia; 98.8% with OVCAR-8 ovarian; 102% in the assay with OVCAR-5 ovarian; 110% in the assay on OVCAR-4 ovarian; 99.7% in the assay with SK-OV-3 ovarian; 132% in the assay with IGROV1 ovarian. Moreover, the growth is 114% with OVCAR-3 ovarian; 105% in the assay on HS 578T breast; 105% in the assay with NCI/ADR-RES ovarian; 90.1% in the assay on T-47D breast; 98% in the assay with BT-549 breast; 114% with MDA-MB-435 melanoma. The growth in the assay with SW-620 colon was 110%; in the assay with MCF7 breast, 99.3%; in the assay with HCT-116 colon, 103%; with HCC-2998 colon, 103%; in the assay with KM12 colon, 108%.

As to `O=C(Nc1ccccc1)Nc1cccc(-n2cc(-c3ccncc3)c(-c3ccc(O)c(Cl)c3)n2)c1`, the growth in the assay on RPMI-8226 leukemia is 9.53% (active); in the assay with OVCAR-8 ovarian, 42.7%; in the assay on OVCAR-5 ovarian, 91.1%; in the assay with OVCAR-4 ovarian, 72.8%; in the assay on SK-OV-3 ovarian it was 58.6%; with IGROV1 ovarian, 89.7%. The growth is 73.8% in the assay on OVCAR-3 ovarian; 40% in the assay with HS 578T breast; 83.2% in the assay with NCI/ADR-RES ovarian; 44.6% in the assay with T-47D breast; 67.1% in the assay with BT-549 breast; 52.4% in the assay with MDA-MB-435 melanoma. In addition, the growth is 50.8% in the assay with SW-620 colon; 32.5% in the assay on MCF7 breast; 41.2% in the assay with HCT-116 colon; 44.2% with HCC-2998 colon; 32.6% in the assay on KM12 colon.

Take `CN(C)c1ccc(N=C2C=CC(=O)c3ccccc32)cc1`: the growth is 65.4% in the assay with RPMI-8226 leukemia; 76.3% with OVCAR-8 ovarian; 88% with OVCAR-5 ovarian; 71.5% in the assay on OVCAR-4 ovarian; 95.4% in the assay with SK-OV-3 ovarian; 88.6% in the assay with IGROV1 ovarian. The growth in the assay on OVCAR-3 ovarian is 23.8%; with HS 578T breast, 95.6%; in the assay on NCI/ADR-RES ovarian, 85.5%; in the assay with T-47D breast, 81.3%; with BT-549 breast, 94.5%; in the assay with MDA-MB-435 melanoma, -87% (active). Further, the growth was 93.3% in the assay on SW-620 colon; 53.1% with MCF7 breast; 78.4% in the assay with HCT-116 colon; 67.3% in the assay with HCC-2998 colon; 54.8% with KM12 colon.

For `CCN(CC)CCN1CC(=O)Nc2cc(Cl)ccc21`, the growth was 109% in the assay on RPMI-8226 leukemia; 108% in the assay on OVCAR-8 ovarian; 102% in the assay with OVCAR-5 ovarian; 103% in the assay on OVCAR-4 ovarian; 110% in the assay with SK-OV-3 ovarian; 99.9% in the assay with IGROV1 ovarian. The growth is 109% in the assay with OVCAR-3 ovarian; 94.4% with HS 578T breast; 94.2% with NCI/ADR-RES ovarian; 107% in the assay on T-47D breast; 107% in the assay on BT-549 breast; 98.8% with MDA-MB-435 melanoma. Further, the growth was 86.4% in the assay with SW-620 colon; 104% in the assay with MCF7 breast; 102% with HCT-116 colon; 102% in the assay on HCC-2998 colon; 103% in the assay with KM12 colon.

In the case of `Cc1cccc(NC2=C(C#N)C(=O)NC3(CCCC3)S2)c1`, the growth in the assay on RPMI-8226 leukemia was 90%; in the assay with OVCAR-8 ovarian it was 100%; in the assay with OVCAR-5 ovarian, 103%; in the assay with OVCAR-4 ovarian it was 103%; in the assay on SK-OV-3 ovarian, 103%; with IGROV1 ovarian it was 168%. In addition, the growth is 116% with OVCAR-3 ovarian; 103% in the assay with HS 578T breast; 100% with NCI/ADR-RES ovarian; 102% in the assay on T-47D breast; 102% in the assay on BT-549 breast; 101% with MDA-MB-435 melanoma. Further, the growth is 103% in the assay on SW-620 colon; 89.8% with MCF7 breast; 105% with HCT-116 colon; 95.8% in the assay with HCC-2998 colon; 104% in the assay on KM12 colon.

With `O=C(Nc1cccc(-n2cc(-c3ccncc3)c(-c3cc(O)cc(Cl)c3)n2)c1)c1ccc(N2CCOCC2)c(C(F)(F)F)c1`, the growth in the assay with RPMI-8226 leukemia is -3.77% (active); in the assay with OVCAR-8 ovarian it was 22.7%; in the assay on OVCAR-5 ovarian, 81.4%; in the assay on OVCAR-4 ovarian it was 77.1%; with SK-OV-3 ovarian, 50.7%; in the assay on IGROV1 ovarian, 44.3%. For the same compound, the growth was 36.4% in the assay with OVCAR-3 ovarian; 17.9% in the assay on HS 578T breast; 35% in the assay on NCI/ADR-RES ovarian; 29.3% in the assay with T-47D breast; 52.2% in the assay on BT-549 breast; 23% in the assay on MDA-MB-435 melanoma. Besides, the growth in the assay on SW-620 colon was -26.2% (active); in the assay with MCF7 breast, 29.7%; with HCT-116 colon, 12.7%; in the assay on HCC-2998 colon, -3.65% (active); with KM12 colon, 9.89% (active).

For the compound `Cc1cc(=O)n2nnc3c4ccccc4ccc3n12`, the growth in the assay with RPMI-8226 leukemia was 8.01% (active); in the assay on OVCAR-8 ovarian, 27.3%; in the assay with OVCAR-5 ovarian it was 88.5%; in the assay on OVCAR-4 ovarian it was 49.3%; with SK-OV-3 ovarian it was 53.6%; with IGROV1 ovarian, 61.8%. For the same compound, the growth in the assay with OVCAR-3 ovarian is 40.4%; with HS 578T breast, 104%; in the assay on NCI/ADR-RES ovarian, 68.4%; in the assay with T-47D breast it was 47.6%; in the assay with BT-549 breast, 72.8%; in the assay with MDA-MB-435 melanoma, 104%. Besides, the growth in the assay on SW-620 colon was -62% (active); with MCF7 breast it was 45%; with HCT-116 colon it was 8.71% (active); in the assay with HCC-2998 colon, 105%; in the assay with KM12 colon, 91.2%.

Consider `O=C(Nc1ccc(OS(=O)(=O)c2ccccc2)cc1)C12CC3CC(CC(C3)C1)C2`, for which the growth with RPMI-8226 leukemia is 18.8%; in the assay with OVCAR-8 ovarian, 63%; in the assay with OVCAR-5 ovarian, 68%; in the assay with OVCAR-4 ovarian, 58.9%; in the assay on SK-OV-3 ovarian it was 74%; in the assay on IGROV1 ovarian, 75.1%. The growth in the assay with OVCAR-3 ovarian was 63.9%; with HS 578T breast, 63.1%; with NCI/ADR-RES ovarian it was 52.5%; in the assay with T-47D breast it was 27%; in the assay on BT-549 breast, 25.8%; in the assay with MDA-MB-435 melanoma, 72.6%. Further, the growth with SW-620 colon is 5.02% (active); with MCF7 breast it was 32%; in the assay on HCT-116 colon, 32.8%; in the assay on HCC-2998 colon it was 26.1%; in the assay on KM12 colon it was 28.4%.
